Screens as filed in PubChem.
VDR inh: Inhibitors of the vitamin D receptor (VDR): qHTS. Vitamin D3 receptor (Homo sapiens), P11473. VDR-SRC2-3 peptide fluorescence polarization, 2 h. Potency, µM, without a hit: max response, negative = inhibition, most hits filed as inhibitors. 400,000 tested, 0.93% active
Target sequence (P11473 whole entry, looked up): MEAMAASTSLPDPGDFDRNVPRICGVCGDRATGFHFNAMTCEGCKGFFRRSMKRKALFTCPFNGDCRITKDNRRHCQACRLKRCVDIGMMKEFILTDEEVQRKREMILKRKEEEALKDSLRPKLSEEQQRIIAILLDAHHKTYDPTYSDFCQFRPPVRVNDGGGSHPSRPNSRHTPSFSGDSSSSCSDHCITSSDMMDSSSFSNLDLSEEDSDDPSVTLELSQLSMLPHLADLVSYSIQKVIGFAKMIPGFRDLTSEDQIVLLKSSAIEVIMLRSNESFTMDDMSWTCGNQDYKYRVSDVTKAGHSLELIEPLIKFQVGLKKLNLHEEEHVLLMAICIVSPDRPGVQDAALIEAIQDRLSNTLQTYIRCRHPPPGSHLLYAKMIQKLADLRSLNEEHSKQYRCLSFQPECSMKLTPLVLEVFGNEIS
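After 23 nl compound addition and a short centrifugation, plates sat for 2 hours at ambient temperature; polarization of fluorescence then indicated loss of VDR binding to peptide SRC2-3.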
Tau fluor cs: Counterscreen qHTS for Inhibitors of Tau Fibril Formation, Fluorescence Polarization | tau K18 P301L Alexa594 fluorescence, heparin fibrillization | Potency, µM (titrated, usually from 57.7 µM), for the others: at the top dose activity change, negative = decrease | 280,000 tested, 0.93% active | AID 1463, 2008; also: nearly all actives have a fitted effect of over 55% in size
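Human tau K18 P301L (15 uM unlabeled, 0.24 uM Alexa 594-labeled) in 100 mM sodium acetate pH 7 with 20 uM heparin, 6 hr at 37 C. ThT 30 uM added, 1 hr ambient; Alexa 594 FP and total fluorescence read at 555/632 nm.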
Tau fibril ThT: qHTS for Inhibitors of Tau Fibril Formation, Thioflavin T Binding; recombinant tau K18 P301L (four-repeat tau fragment), heparin-induced fibrillization, ThT fluorescence; Potency, µM (highest dose often 57.4 µM), without a hit: at the highest dose activity, negative = inhibition, actives largely listed as inhibitors; 270,000 tested, 2.1% active; also: nearly all actives have a fitted effect of over 55% in size
Target sequence (P10636 561-689 P618L limits assumed): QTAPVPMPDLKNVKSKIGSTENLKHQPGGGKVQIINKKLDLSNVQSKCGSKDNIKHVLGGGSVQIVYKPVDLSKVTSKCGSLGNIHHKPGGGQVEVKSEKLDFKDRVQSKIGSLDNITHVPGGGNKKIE
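Tau K18 P301L fragment (15 uM unlabeled plus 0.24 uM Alexa 594-labeled) in 100 mM sodium acetate pH 7 with compound, fibrillization induced by 20 uM heparin for 6 hr at 37 C. Thioflavin T (30 uM) added, fluorescence read after 1 hr (ex 450, em 510 nm).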
Tau FP inhib: qHTS for Inhibitors of Tau Fibril Formation, Fluorescence Polarization; Potency, µM (top dose mostly 57.7 µM), for inactives: top-dose activity, negative = inhibition, actives largely listed as inhibitors; AID 1468, 2008; K18 P301L tau heparin fibrillization, Alexa594 FP, 6 h; 280,000 tested, 0.39% active; also: nearly all actives have a fitted effect of over 55% in size
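Compound effects on tau fibrillization are measured by Alexa 594 fluorescence polarization (ex 555, em 632 nm). K18 P301L tau is used at 15 uM with 0.24 uM labeled tracer, and 20 uM heparin induces aggregation over 6 hr at 37 C.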
PLK1 PBD block: qHTS for Inhibitors of PLK1-PDB (polo-like kinase 1 - polo-box domain): Primary Screen; Serine/threonine-protein kinase PLK1 (Homo sapiens), P53350; Plk1 PBD binding of FITC phosphopeptide, fluorescence polarization; Potency, µM, inactives show max response, negative = inhibition, usual class: inhibitors; 360,000 tested, 2.8% active; also: series mostly up to about 57 µM; nearly all actives have a fitted effect of over 65% in size
Sfp inh: qHTS Assay for Inhibitors of Bacillus subtilis Sfp phosphopantetheinyl transferase (PPTase) | 4'-phosphopantetheinyl transferase ffp (Bacillus subtilis), Q9F4F7 | Biochemical Sfp PPTase activity, qHTS | Potency, µM, for the others: largest response in the series, negative = inhibition, most hits filed as inhibitors | 310,000 tested, 3.5% active | AID 1490, 2009;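 also: the enzyme is Sfp with the accession as filed and its product quenches rhodamine fluorescence; 0% = enzyme reaction without inhibitor and -100% = no enzyme wells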
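Sfp 15 nM + cpd, 15 min RT; start w/ rhodamine-CoA 5 uM, BHQ-2-YbbR 12.5 uM (final); 50 mM Hepes pH 7.6, 10 mM MgCl2, 0.01% NP-40, 0.01% BSA; read 525/598 nm at 0 and 30 min.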
An asterisk follows results filed as active; ? = inconclusive; . = no result given; [ ] = dose if it differs, or a comment. Compounds with a hit are over-represented: about 6% of the library has one in this group of screens. Calls follow the shape of the dose curve; as a rule, active = well fitted curve in the direction sought with a large enough effect; inconclusive = small, poorly fitted or top-dose-only effect, or another doubt; inactive = no such curve, though single readings can be large; an effect the other way counts as inactive or inconclusive. Unless noted, % is scaled to controls: 0 for no effect and ±100 for the full control effect; potency is read from the fitted curve at half-maximal effect.

SMILES	VDR inh	Tau fluor cs	Tau fibril ThT	Tau FP inhib	PLK1 PBD block	Sfp inh
O=C(OCCN1C(=O)c2cccc3c(N4CCOCC4)ccc(c23)C1=O)c1cccc(Cl)c1	9%	-23%	?	-7%	21µM*	5%
O=C(NCc1cccs1)c1cccc(Nc2nc3ccc(Br)cc3[nH]2)c1	-1%	7.9µM*[quencher]	?	?	-6%	?
CC1=C(C(=O)N(C(C)C)C(C)C)CC(CC(=O)NCc2cccs2)C(=O)N1Cc1ccccc1 (stereo not drawn)	.	.	.	.	-13%	.
COc1ccc(/C=C/C=C2\NC(=S)NC2=O)cc1	-8%	-11%	2µM*	11%	-16%	16%
C[C@@H]1[C@H](C)CC[C@@]2(C(=O)O)CC[C@]3(C)C(=CC[C@H]4[C@@]5(C)CC[C@@H](O)C(C)(C)[C@@H]5CC[C@@]43C)[C@@H]12	-4%	.	.	.	.	17%
COc1ccc(-c2noc(CSc3nc(-c4ccccc4)cc(=O)[nH]3)n2)cc1OC	5%	-13%	-7%	-5%	-16%	35µM*
CCCCN=C1NN=C(c2ccc3c(c2)OCCO3)CS1	-1%	-14%	?	7%	-8%	40µM*
O=C(NCc1ccccc1)c1c[nH]c2ccc(S(=O)(=O)Nc3ccc4c(c3)OCCO4)cc2c1=O	-1%	10µM*[quencher]	-10%	?	-11%	7%
N#Cc1nc(-c2ccc(F)cc2)oc1N1CCCC1	-18%	-7%	-9%	-5%	15µM*	-25%
COc1ccccc1CNC(=O)Cc1c(C)c2c(cc(C)c3c(C)coc32)oc1=O	5%	-2%	0%	-3%	.	.
COc1ccc(NC(=O)Nc2nnc(N3CCCCCC3)s2)c(OC)c1	27%	-3%	3%	-2%	.	.
COc1ccc(C(=O)Nc2cc(-c3cccc(C)c3)nn2-c2ccccc2)cc1	10%	-20%	0%	?	.	.
c1ccc(Cc2nnc3sc(-c4cccs4)nn23)cc1	?	20%	16%	4%	15µM*	10%
FC(F)(F)c1ccc(/C=N/n2c(COc3ccccc3)n[nH]c2=S)cc1	-13%	.	.	.	27µM*	?
COCCn1c(C)cc(O)c(C(c2ccccc2OC)N2CCN(c3ccccc3)CC2)c1=O (stereo not drawn)	-1%	-9%	?	-10%	.	.
CC(C)CCN1C(=O)c2ccccc2C1c1nnnn1C(C)C (stereo not drawn)	.	.	.	.	-6%	.
N=C1/C(=C\c2ccc(OC(=O)c3ccc(F)cc3)cc2)C(=O)N=C2SC(N3CCCC3)=NN12	?	.	.	.	?	-14%
CCCN1CCc2[nH]c(=S)[nH]c(=O)c2C1	-9%	-8%	-5%	7%	-6%	50µM*
CC1=C(C(=O)O)N2C(=O)C(NC(=O)c3ccccc3Cl)C2SC1 (stereo not drawn)	-4%	.	.	.	?	8.9µM*
CCCC1=C/C(=C/c2ccc(-c3ccccc3OC)o2)C(=O)O1	-13%	?	13µM*	-12%	?	?
O=C(Nc1ccccc1)Nc1ccc(S(=O)(=O)N2CCCCC2)cc1	2%	16µM*[quencher]	12%	32µM*	-9%	-4%
COc1cccc(NC(=O)C/C(C)=N/NC(=O)c2ccccc2Cl)c1	-17%	-5%	.	-3%	-16%	-4%
O=C(/C(=C/c1ccc(Cl)cc1)c1nc2ccccc2[nH]1)c1ccccc1	-23%	-22%	40µM*	?	-3%	14%
O=C1c2ccccc2-c2nc3ccccc3nc21	?	?	20µM*	?	-6%	3%
Cc1nc(N)nc(N/N=C/c2c(F)cccc2Cl)n1	-1%	.	.	.	2%	-6%
SMILES	VDR inh	Tau fluor cs	Tau fibril ThT	Tau FP inhib	PLK1 PBD block	Sfp inh
Cc1ccc(C(=O)CSc2nc(C(C)C)nc3ccccc23)cc1	-3%	-19%	?	-17%	-3%	40µM*
CC(=O)N1CCC[C@@]2(CCN(Cc3cc(C(F)(F)F)cc(C(F)(F)F)c3)C2)C1	-20%	.	.	.	.	6%
CCc1ccc(NC(=O)C(=O)NCCc2sc(-c3ccc(C)cc3)nc2C)cc1	-10%	-8%	?	-6%	.	.
CCc1nc(SCC(=O)c2cccs2)c2oc3ccccc3c2n1	-20%	-25%	-22%	-7%	-8%	35µM*
CC(CNC(=O)c1cncc(O)c1)NC(=O)c1cncc(O)c1 (stereo not drawn)	0%	8%	-5%	-1%	-6%	79µM*
CCCNC(=O)c1nc(C)n(-c2cc(Cl)cc(Cl)c2)n1	10%	-3%	-5%	3%	-22%	16%
CC1(Oc2ccc(-n3ccnc3)cc2)CCN(Cc2cccn2-c2nccs2)C1 (stereo not drawn)	.	.	.	.	-4%	.
COc1ccc(CN=C2NN=C(c3cccc(OC)c3)CS2)cc1	-7%	-15%	?	-4%	?	?
NC(=O)c1ccc(C[C@H](C(=O)O)N2C(=O)c3ccc(C(=O)O)cc3C2=O)cc1	.	.	.	.	.	13%
COc1cc(/C=N/Nc2ccc(F)cc2F)cc(OC)c1O	-23%	?	?	-8%	27µM*	-39%
CCN(CC)C(=O)CCn1nc(-c2ccc(C)cc2)c2ccccc2c1=O	-20%	.	.	.	-6%	1%
CSc1ccc(CNC(=O)Cn2ccc3cc(S(=O)(=O)N4CCCC4)ccc32)cc1	10%	-22%	18%	0%	.	.
CCOc1ccc2nc3c(cc2c1)CN(CCCO)C(=NCCOC)S3	-20%	-21%	?	-1%	11µM*	-26%
COc1cc(/C=N/Nc2ccc(Cl)nn2)cc(OC)c1O	-2%	.	.	.	-3%	50µM*
COc1ccc(CN=C2NN=C(c3ccccc3)CS2)cc1	-29%	-23%	?	-2%	?	45µM*
COc1ccc(C)cc1NC(=O)c1ccc2c(c1)N(Cc1cccc(Cl)c1)C(=O)c1ccccc1S2=O (stereo not drawn)	10%	-4%	6%	-1%	.	.
Cc1ccc(S(=O)(=O)Nc2ccc3c(c2)CCCN3C(=O)c2cccs2)cc1	4%	-19%	4%	3%	.	.
CCSC1=N/C(=C\c2ccc(C(=O)O)cc2)C(=O)S1	-6%	-3%	-10%	-9%	?	?
CCN1C[C@@H]2[C@@H]3C(=O)N(C)C(=O)[C@@H]3[C@](Cc3ccccc3)(C1=O)N2C(=O)c1ccc(Br)cc1	-14%	.	.	.	7%	.
O=C(NCc1ccco1)c1cnn2c1NC(c1ccc(Br)cc1)CC2C(F)(F)F (stereo not drawn)	?	-25%	-13%	5%	3µM*	2%
